{"source": "PubChem BioAssay (Tox21)", "note": "Results filed as inconclusive are left out. Activity calls are given as the source filed them. The call rests on the fitted dose curve; in most records, active means well fitted cell-killing curve with a large enough effect in the repeat runs; inconclusive means weak or mixed curves; inactive means flat fitted curve, though single readings scatter."}
{"assay": "qHTS assay to identify small molecule antagonists of the TGF-beta/Smad signaling pathway - cell viability counter screen (AID 1346824); further: nearly all actives have a fitted effect of over 50% in size", "conditions": "SBE-bla HEK293T viability, CellTiter-Glo luminescence; series mostly up to 76.8 µM", "excerpt": "U.S. Tox21 Program National Center for Advancing Translational Sciences [NCATS] NIH Chemical Genomics Center [NCGC] U.S. Environmental Protection Agency [EPA] National Institutes of Environmental Health Sciences [NIEHS] National Toxicology Program [NTP] U.S. Food and Drug Administration [FDA] Tox21 Assay Overview: Transforming growth factor beta (TGF-beta) superfamily consists of a large number of structurally related dimeric proteins that act as hormones or local mediators in regulating a wide range of biological functions. This superfamily includes TGF-betas themselves, the bone morphogenetic proteins (BMPs) and the activins. These ligands induce oligomerization of serine/threonine receptor kinases and phosphorylate the cytoplasmic signaling molecules of Smad protein family. CellSensor SBE-bla HEK 293T cell line (Life Technologies, Carlsbad, CA), responsive to TGF-beta was used to screen Tox21 10K compound library for identification of agonists/antagonists of the Smad signaling pathway. This cell line contains a beta-lactamase reporter gene under control of the Smad binding element (SBE) stably integrated into HEK 293T cells. Also cytotoxicity of the compounds was tested in parallel by measuring the cell viability using CellTiter-Glo assay system in the same wells.\nTox21 Assay Protocol Summary: SBE-bla HEK 293T cells were dispensed at 4,000/well in 5 uL of assay medium into black wall/clear-bottom 1536-well plates using a Multidrop Combi (ThermoFisher Scientific, Waltham, MA) dispenser. After the assay plates were incubated at 37 C and 5% CO2 for an overnight, 23 nL of compounds dissolved in DMSO, positive controls or DMSO only was transferred to the assay plate by a Pintool station (Kalypsys, San Diego, CA). Compound transfer was followed by the addition of 1 uL of 0.25 ng/mL TGF-beta1 or assay buffer using two separate tips of Flying Reagent Dispenser (FRD, Aurora Discovery, San Diego, CA). The assay plates were incubated at 37 C and 5% CO2 for 5 hr. One uL of LiveBLAzer B/G FRET substrate (Life Technologies) was added using a Flying Reagent Dispenser (FRD, Aurora Discovery, San Diego, CA) and the plates were incubated at room temperature for 2 hr. Fluorescence intensity (405 nm excitation, 460 nm and 530 nm emissions) was measured using an Envision plate reader (PerkinElmer, Shelton, CT). For cytotoxicity read, 4 uL of CellTiter-Glo reagent (Promega Corporation, Madison, WI) was added to each well of the assay plates using FRD. After 30 min incubation at room temperature, the luminescence intensity was measured using ViewLux plate reader (PerkinElmer)."}
{"smiles": "CCNc1cccc(C)c1", "outcome": "inactive"}
{"smiles": "N[C@H](Cc1c[nH]c2ccccc12)C(=O)O", "outcome": "inactive"}
{"smiles": "NCCCCCCN", "outcome": "inactive"}
{"smiles": "O=C(O)Cn1c(=O)n(Cc2ccc(Br)cc2F)c(=O)c2ccc(Cl)cc21", "outcome": "inactive"}
{"smiles": "CC(C)=CCl", "outcome": "inactive"}
{"smiles": "O=C(O)/C=C/C(=O)O", "outcome": "inactive"}
{"smiles": "O=C1C(c2[nH]c3ccccc3c2O)=Nc2ccccc21", "outcome": "inactive"}
{"smiles": "Cc1ccc([N+](=O)[O-])cc1S(=O)(=O)O", "outcome": "inactive"}
{"smiles": "CCOC(=O)c1ccc(N)cc1", "outcome": "inactive"}
{"smiles": "NCCNCCN", "outcome": "inactive"}
{"smiles": "CC(C)(C)c1cc(Cc2cc(C(C)(C)C)c(O)c(C(C)(C)C)c2)cc(C(C)(C)C)c1O", "outcome": "inactive"}
{"smiles": "CC1(C)OC[C@@H]2O[C@@]3(C(=O)O)OC(C)(C)O[C@H]3[C@@H]2O1", "outcome": "inactive"}
{"smiles": "O=C(O)c1ccccc1C(=O)O", "outcome": "inactive"}
{"smiles": "C[Si]1(C)O[Si](C)(C)O[Si](C)(C)O[Si](C)(C)O1", "outcome": "inactive"}
{"smiles": "COC(=O)CCCC(=O)OC", "outcome": "inactive"}
{"smiles": "CC(C)c1cccc(C(C)C)c1", "outcome": "inactive"}
{"smiles": "CCCCCCCCCCN", "outcome": "inactive"}
{"smiles": "CCCCCCCCCCCCCCCCO", "outcome": "inactive"}
{"smiles": "O=C(O)c1ccc(S(=O)(=O)N(Cl)Cl)cc1", "outcome": "inactive"}
{"smiles": "CCCCCCCO", "outcome": "inactive"}
{"smiles": "CC(C)(C#N)c1cc(Cn2cncn2)cc(C(C)(C)C#N)c1", "outcome": "inactive"}
{"smiles": "Cc1ccc(C(C)C)c(O)c1", "outcome": "inactive"}
{"smiles": "CCCCCCO", "outcome": "inactive"}
{"smiles": "CC(C)CC(=O)CC(C)CC(C)C", "note": "(stereo not given)", "outcome": "inactive"}
{"smiles": "CC(=O)OCc1ccco1", "outcome": "inactive"}
{"smiles": "CC(C)CC(C)O", "note": "(stereo not given)", "outcome": "inactive"}
{"smiles": "Nc1nc(N)nc(-c2ccccc2)n1", "outcome": "inactive"}
{"smiles": "Brc1ccc(Br)c(Br)c1", "outcome": "inactive"}
{"smiles": "C[C@]12CCC(=O)C=C1CC[C@@H]1[C@@H]2[C@@H](O)C[C@@]2(C)[C@H]1CC[C@]2(O)C(=O)CO", "outcome": "inactive"}
{"smiles": "CCCCCCCCCCCCCCCC(=O)OC(C)C", "outcome": "inactive"}
{"smiles": "CCOC(=O)n1ccn(C)c1=S", "outcome": "inactive"}
{"smiles": "CCNc1ccccc1", "outcome": "inactive"}
{"smiles": "CCOCCOCCOCCO", "outcome": "inactive"}
{"smiles": "Cc1ccc(S(=O)(=O)N=C=O)cc1", "outcome": "inactive"}
{"smiles": "C=CCc1ccc(OC)c(OC)c1", "outcome": "inactive"}
{"smiles": "C=CCCCCCCCCC(=O)O", "outcome": "inactive"}
{"smiles": "O=c1[nH]cnc2[nH]ncc12", "outcome": "inactive"}
{"smiles": "COc1ccc(OC)cc1", "outcome": "inactive"}
{"smiles": "COCCOC(=O)c1ccccc1C(=O)OCCOC", "outcome": "inactive"}
{"smiles": "CNC(=S)N(C)C", "outcome": "inactive"}
